From PubChem BioAssay (NCATS)
Inconclusive results are not listed. Active and inactive are the calls of the source. Calls follow the shape of the dose curve; as a rule, active = well fitted inhibition curve with a large enough effect; inconclusive = small, poorly fitted or top-dose-only effect; inactive = flat fitted curve, though single readings scatter.

Assays:
[1] = test system: CRL-7250; experiment: Cytotoxic Profiling of Annotated Libraries Using Quantitative High-Throughput Screening (AID 1296008); settings: Five cell lines viability, CellTiter-Glo ATP luminescence, 48-72 h; max response: stronger effect = lower value; as to max response: % is scaled to controls: 0 for no effect and ±100 for the full control effect
Summary of the method: (§1)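 Compounds were pin-transferred onto cells and incubated 48 or 72 hr at 37 degree Celsius, 95% humidity. CellTiter-Glo was added, plates sat 10 min at room temperature, then ATP-coupled luminescence was imaged as the viability read-out.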

[2] = test system: HEK293; experiment: as above; settings: Five cell lines viability, CellTiter-Glo ATP luminescence, 48-72 h; max response: stronger effect = lower value
Summary of the method: as §1

[3] = test system: HaCat; experiment: as above; settings: Five cell lines viability, CellTiter-Glo ATP luminescence, 48-72 h; max response: stronger effect = lower value
Summary of the method: as §1

[4] = test system: KB-3-1; experiment: as above; settings: Five cell lines viability, CellTiter-Glo ATP luminescence, 48-72 h; max response: stronger effect = lower value
Summary of the method: as §1

[5] = test system: NIH3T3; experiment: as above; settings: Five cell lines viability, CellTiter-Glo ATP luminescence, 48-72 h; max response: stronger effect = lower value
Summary of the method: as §1

[6] = test system: HACAT; experiment: qHTS assay to identify novel small-molecules to repurpose for Merkel cell carcinoma treatment (AID 1296009); settings: MCC and control cell lines, CellTiter-Glo viability, 72 h
Summary of the method: (§2)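 Viability readout: ATP luminescence (CellTiter-Glo) after 72 hr drug exposure at 37 degree celsius. Dose-response format was 8 points for NPC and 11 points for MIPE; data normalized to in-plate controls.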

[7] = test system: HEK293T; experiment: as above; settings: MCC and control cell lines, CellTiter-Glo viability, 72 h; series mostly up to 44.8 µM
Summary of the method: as §2

[8] = at 44.8 µM (top of the series) unless noted
Also: nearly all actives have a fitted effect of over 60% in size.

C=C1CCC2C(C)(C)CC(=O)CC2(C)C1CCC(C)CCOC(C)=O (stereo unspecified)
inactive: outcome [1] | outcome [2] | outcome [3] | max response [4] 5.05% | outcome [5] | outcome [6, 8] | Potency [7]

O=C(O[C@H]1[C@@H]2C=CO[C@@H](O[C@@H]3O[C@H](CO)[C@@H](O)[C@H](O)[C@H]3O)[C@@H]2[C@@]2(CO)O[C@@H]12)c1ccc(O)c(O)c1
inactive: outcome [1] | outcome [2] | outcome [3] | max response [4] 4.32% | outcome [5] | outcome [6, 8] inactive [at 17.4 µM] | Potency [7]

C[C@@H]1C[C@H](O[C@@H]2O[C@H](CO[C@@H]3OC[C@](O)(CO)[C@H]3O)[C@@H](O)[C@H](O)[C@H]2O)CC(C)(C)[C@H]1/C=C/[C@@H](C)O
inactive: max response [1] -2.76% | outcome [2] | outcome [3] | outcome [4] | outcome [5] | outcome [6, 8] inactive [at 17.4 µM] | Potency [7]

COc1ccc(C(OC2OC(CO)C(O)C(O)C2O)C(C)O)cc1 (stereo unspecified)
inactive: max response [1] -9.11% | outcome [2] | outcome [3] | max response [4] 5.57% | outcome [5] | outcome [6, 8] | Potency [7]

COc1cccc(-c2ccc([C@@H](Oc3cc(-c4ccc(C[C@H](N)C(=O)O)cc4)nc(N)n3)C(F)(F)F)cc2)c1
inactive: outcome [1] | outcome [2] | outcome [3] | outcome [4] | outcome [5] | outcome [6, 8] | Potency [7]

CO[C@@H]1COCC[C@@H]1N[C@@H]1CC[C@@](C(=O)N2CCc3ncc(C(F)(F)F)cc3C2)(C(C)C)C1
inactive: outcome [1] | outcome [2] | outcome [3] | outcome [4] | max response [5] -6.53% | outcome ([6]; at 17.4 µM (top of the series)) | outcome ([6]; at 44.8 µM (top of the series)) | Potency [7]

Clc1ccc(CN[C@H]2CCN(c3ncc(Br)cn3)C2)c(Cl)c1
inactive: max response [1] -7.31% | outcome [2] | outcome [3] | max response [4] -14.8% | max response [5] 4.57% | outcome [6, 8] | Potency [7]

CC1(CO)CC2C(O)C(=O)C3(CO)CC3(C)C2C1 (stereo unspecified)
inactive: max response [1] -4.66% | outcome [2] | outcome [3] | max response [4] 2.2% | outcome [5] | outcome [6, 8] | Potency [7]

C[C@@H]1C/C=C/C=C\C=C\C=C\[C@H](O[C@@H]2O[C@H](C)[C@@H](O)[C@H](N)[C@@H]2O)C[C@@H]2O[C@](O)(C[C@@H](O)C[C@H]3O[C@@H]3/C=C/C(=O)O1)C[C@H](O)[C@H]2C(=O)O
inactive: max response [1] 2.84% | outcome [2] | outcome [3] | max response [4] 3.12% | max response [5] -11.8% | outcome [6, 8] inactive [at 17.4 µM] | Potency [7]

CC1(C)CC[C@]2(C(=O)O[C@@H]3O[C@H](CO)[C@@H](O)[C@H](O)[C@H]3O)CC[C@]3(C)C(=CCC4[C@@]5(C)C[C@@H](O)[C@H](O)C(CO)(CO)C5CC[C@]43C)C2[C@@H]1O (stereo partly specified)
inactive: max response [1] 3.1% | outcome [2] | outcome [3] | max response [4] 8.19% | outcome [5] | outcome [6, 8] inactive [at 17.4 µM] | Potency [7]

CC(C)(O)C1CCC2(C)C3C(O)C4C(C13)C42CO (stereo unspecified)
inactive: outcome [1] | outcome [2] | outcome [3] | max response [4] 9.17% | max response [5] 0.322% | outcome [6, 8] | Potency [7]

CO[C@@H](Cc1ccc(OCCc2nc(-c3ccccc3)oc2C)c2ccsc12)C(=O)O
inactive: outcome [1] | outcome [2] | outcome [3] | max response [4] -3.49% | outcome [5] | outcome [6, 8] | Potency [7]

COc1ccc(C2=CC(=O)OC2Cc2ccc(O)cc2)c(O)c1 (stereo unspecified)
inactive: outcome [1] | outcome [2] | outcome [3] | max response [4] 6.42% | max response [5] 1.17% | outcome [6, 8] | Potency [7]

NCCCC[C@H](NC(=O)[C@@H]1Cc2ccccc2CN1C(=O)CCC(=O)c1ccccc1)C(=O)NCC(c1ccccc1)c1ccccc1
inactive: outcome [1] | outcome [2] | outcome [3] | outcome [4] | max response [5] 3.99% | outcome [6, 8] | Potency [7]

CN1CCC(c2c[nH]c3ccc(NC(=O)c4ccc(F)cc4)cc23)CC1
inactive: max response [1] -9.85% | outcome [2] | outcome [3] | max response [4] 7.4% | max response [5] -0.678% | outcome [6, 8] | Potency [7]

CC1(C)CC2C3=CCC4C5(C)CCC(OC6OC(C(=O)O)C(O)C(O)C6OC6OC(CO)C(O)C(O)C6OC6OC(CO)C(O)C(O)C6O)C(C)(CO)C5CCC4(C)C3(C)CCC2(C)C(OC2OCC(O)C(OC3OC(CO)C(O)C(O)C3O)C2O)C1O (stereo unspecified)
inactive: max response [1] 2.95% | outcome [2] | outcome [3] | max response [4] 5.61% | max response [5] -17.3% | outcome [6, 8] inactive [at 9.27 µM] | outcome [7] inactive [at 9.27 µM]

COC(=O)c1ccc(O[C@@H]2O[C@H](CO)[C@@H](O)[C@H](O)[C@H]2O)c(OC)c1
inactive: max response [1] -0.304% | outcome [2] | outcome [3] | max response [4] 4.82% | outcome [5] | outcome [6, 8] | Potency [7]

O=C(O)CCc1cc2ccoc2cc1O[C@@H]1O[C@H](CO[C@@H]2OC[C@](O)(CO)[C@H]2O)[C@@H](O)[C@H](O)[C@H]1O
inactive: max response [1] -5.99% | outcome [2] | outcome [3] | max response [4] 9.81% | max response [5] -2.27% | outcome [6, 8] inactive [at 17.4 µM] | Potency [7]

CC/C=C\C[C@H]1C(=O)C=C[C@@H]1CCCCCCCC(=O)O
inactive: max response [1] 4.76% | outcome [2] | outcome [3] | max response [4] -3.68% | outcome [5] | outcome [6, 8] | Potency [7]

CC1(C)CCC[C@@]2(C)[C@H]1[C@H](O)C=C1COC(=O)[C@@]12O
inactive: outcome [1] | outcome [2] | outcome [3] | max response [4] 4.4% | max response [5] 2.05% | outcome [6, 8] | Potency [7]

COC(=O)[C@H](CC1C=NC=N1)NCC12CC3CC(CC(C3)C1)C2 (stereo partly specified)
inactive: max response [1] -3.43% | outcome [2] | outcome [3] | max response [4] 1.43% | outcome [5] | outcome [6, 8] | Potency [7]

COC(=O)C1=COC(O[C@@H]2O[C@H](CO)[C@@H](O)[C@H](O)[C@H]2O)/C(=C\COC(=O)c2ccc(OC3OC(CO)C(O)C(O)C3O)c(OC)c2)C1CC(=O)OCCc1ccc(O)cc1 (stereo partly specified)
inactive: max response [1] -6.94% | outcome [2] | outcome [3] | outcome [4] | max response [5] 1.16% | outcome [6, 8] inactive [at 9.27 µM] | outcome [7] inactive [at 9.27 µM]

CC(CCC1C(C(=O)O)=CC(=O)CC1(C)C)O[C@@H]1O[C@H](CO)[C@@H](O)[C@H](O)[C@H]1O (stereo partly specified)
inactive: max response [1] 1.37% | outcome [2] | outcome [3] | outcome [4] | outcome [5] | outcome [6, 8] | Potency [7]

O=C1Nc2ccc(O)cc2O[C@H]1O[C@@H]1O[C@H](CO)[C@@H](O)[C@H](O)[C@H]1O
inactive: max response [1] -3.66% | outcome [2] | outcome [3] | outcome [4] | outcome [5] | outcome [6, 8] | Potency [7]

C=C1C[C@@]23CC[C@@H]4[C@](C)(C(=O)O)CCC[C@@]4(C)C2=CC[C@H]1C3
inactive: max response [1] -8.72% | outcome [2] | outcome [3] | max response [4] 4.16% | outcome [5] | outcome [6, 8] | Potency [7]

C/C1=C\C[C@H](O[C@@H]2O[C@H](CO)[C@@H](O)[C@H](O)[C@H]2O)/C(C)=C/[C@H]2OC(=O)[C@H](C)[C@@H]2CC1
inactive: max response [1] -3.83% | outcome [2] | outcome [3] | max response [4] 8.78% | outcome [5] | outcome [6, 8] inactive [at 17.4 µM] | Potency [7]

Nc1ncnc2c1ncn2[C@H]1CCCO1
inactive: max response [1] -0.0341% | outcome [2] | outcome [3] | outcome [4] | outcome [5] | outcome [6, 8] | Potency [7]

CC/C=C/CC1=C(CCCCCCCC(=O)O)CCC1=O
inactive: max response [1] 0.164% | outcome [2] | outcome [3] | max response [4] 0.0316% | max response [5] -0.116% | outcome [6, 8] | Potency [7]

CC(=O)N1CCN(NC(=O)c2ccc(F)cc2)CC1
inactive: max response [1] -0.968% | outcome [2] | outcome [3] | max response [4] 8.34% | max response [5] -3.31% | outcome [6, 8] | Potency [7]

CC(=O)O[C@H]1[C@H](C)[C@@H](O)[C@H]2[C@@H]1C=C(C(=O)O)[C@H]1C[C@@H]3[C@H]([C@H]21)[C@H]1C(=O)O[C@@H]2CC[C@@]3(C)O[C@]1(O)[C@@H]2C
inactive: max response [1] -0.589% | outcome [2] | outcome [3] | max response [4] 7.8% | outcome [5] | outcome [6, 8] inactive [at 17.4 µM] | Potency [7]
